Results filed as inconclusive are left out. Active and inactive are the calls of the source. Rule for the calls, unless noted: active = hit-call score of the fitted dose curve at least 0.9, where 1 is the maximum; inactive = score below 0.9.
Experiments:
[1] = molecular target: Paired box protein Pax-6 (Homo sapiens) (UniProt P26367); assay: ATG_Pax6_CIS: Attagene CIS-FACTORIAL HepG2 Assay for human Paired Box 6 (PAX6) (AID 2282956); settings: HepG2 CIS-FACTORIAL PAX6 reporter transcription, RNA readout; actives raise or lower the signal
How it was run: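 DMSO-referenced bidirectional fits of reporter mRNA fluorescence; HepG2 with transient cis-promoter MRTUs, 24 h post-dose, RT-PCR plus capillary electrophoresis detection.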

[2] = ATG_PXRE_CIS: Attagene CIS-FACTORIAL HepG2 Assay for human Pregnane X Receptor Element (PXRE) (AID 2282957); settings: HepG2 Attagene CIS-FACTORIAL PXRE reporter, mRNA; actives raise or lower the signal
How it was run: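 Bidirectional activity, baselined to DMSO, derived from reporter mRNA fluorescence (RT-PCR plus capillary electrophoresis) in HepG2 cells bearing cis-promoter reporter units, 24 h exposure.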

[3] = ATG_PPRE_CIS: Attagene CIS-FACTORIAL HepG2 Assay for human Peroxisome Proliferator-activated Response Element (PPRE) (AID 2282958); settings: HepG2 PPRE cis-element reporter, Attagene transcription factor profiling; actives raise or lower the signal
How it was run: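 Read-out: fluorescent reporter mRNA fragments resolved by capillary electrophoresis after RT-PCR. HepG2 cells carried transiently transfected PPRE-driven cis reporter constructs and were dosed for 24 h; gain or loss of signal fitted relative to DMSO.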

[4] = ATG_RORE_CIS: Attagene CIS-FACTORIAL HepG2 Assay for human RAR-related Orphan Receptor Element (RORE) (AID 2282959); settings: HepG2 Attagene cis-factorial RORE reporter, mRNA; actives raise or lower the signal
How it was run: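 Readout: fluorescent reporter mRNA by RT-PCR plus capillary electrophoresis, 24 h after dosing transfected HepG2 cells. Endogenous transcription factor activity on a cis promoter element is measured. Gain or loss of signal fitted against DMSO.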

[5] = ATG_Sox_CIS: Attagene CIS-FACTORIAL HepG2 Assay for human SRY-box transcription factor (SOX) (AID 2282960); settings: HepG2 Attagene cis-factorial SOX reporter, mRNA; actives raise or lower the signal
How it was run: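 Read-out: fluorescent RT-PCR products of SOX1-linked reporter transcripts resolved by capillary electrophoresis, fitted bidirectionally against DMSO. Transiently transfected HepG2 cells, 24 h after chemical exposure, endogenous transcription factor activity.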

[6] = molecular target: Transcription factor Sp1 (Homo sapiens) (UniProt P08047); assay: ATG_Sp1_CIS: Attagene CIS-FACTORIAL HepG2 Assay for human Specificity Protein 1 (Sp1) (AID 2282961); settings: HepG2 Sp1 cis-reporter transcription, actives raise or lower the signal
How it was run: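 Read-out: fluorescence of 6-FAM-labeled, HpaI-digested RT-PCR products separated by capillary electrophoresis. HepG2 cells carried transfected cis-element reporter units and were exposed to chemicals for 24 h; gain or loss of signal fitted relative to DMSO.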

[7] = ATG_SREBP_CIS: Attagene CIS-FACTORIAL HepG2 Assay for human Sterol Regulatory Element Binding (SREBP) (AID 2282962); settings: HepG2 Attagene cis-factorial SREBP reporter, mRNA; actives raise or lower the signal
How it was run: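 In this cis-format assay, HepG2 liver cells express reporters controlled by promoter elements responsive to native transcription factors. Exposure lasts 24 h; reporter mRNA fluorescence from capillary electrophoresis gives the signal, fitted bidirectionally against DMSO.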

[8] = molecular target: Signal transducer and activator of transcription 3 (Homo sapiens) (UniProt P40763); assay: ATG_STAT3_CIS: Attagene CIS-FACTORIAL HepG2 Assay for human Signal Transducer and Activator of Transcription 3 (STAT3) (AID 2282963); settings: HepG2, Attagene cis-factorial STAT3 reporter transcription; actives raise or lower the signal
How it was run: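 HepG2, MRTU-transfected, 24 h dosing. RNA → RT → PCR → FAM label → HpaI → CE. Bidirectional fit vs DMSO.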

[9] = ATG_TA_CIS: Attagene CIS-FACTORIAL HepG2 Assay for human TA Basal Promoter (AID 2282964); settings: HepG2 Attagene CIS-factorial TA basal promoter reporter; actives raise or lower the signal
How it was run: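 HepG2 cells transiently transfected with multiplexed cis-promoter reporter units, dosed 24 h. Reporter mRNA measured by RT-PCR, 6-FAM labelling, HpaI digestion and capillary electrophoresis; bidirectional fit versus DMSO baseline, serving as background control.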

[10] = ATG_TCF_b_cat_CIS: Attagene CIS-FACTORIAL HepG2 Assay for human T-Cell-Factor with beta-catenin (TCF/b-cat) (AID 2282965); settings: HepG2 TCF/beta-catenin cis-reporter transcription, actives raise or lower the signal
How it was run: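 HepG2 cells transiently transfected with multiple cis-promoter-regulated reporter transcription units, so endogenous transcription factor activity is measured. Reporter mRNA read 24 hours after dosing by RT-PCR, fluorescent labelling and capillary electrophoresis; bidirectional fitting against DMSO.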

[11] = ATG_TAL_CIS: Attagene CIS-FACTORIAL HepG2 Assay for human TAL Basal Promoter (AID 2282966); settings: HepG2 Attagene cis-factorial TAL promoter reporter; actives raise or lower the signal;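 note: background control endpoint measuring basal TAL promoter reporter mRNA not a specific factor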
How it was run: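 Human hepatoma HepG2 cells, transfected with promoter-regulated reporter units, were treated 24 h. Reporter transcript levels, measured through RT-PCR and capillary electrophoresis, were fitted for gain or loss relative to DMSO.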

[12] = ATG_TGFb_CIS: Attagene CIS-FACTORIAL HepG2 Assay for human Transforming Growth Factor (TGF) (AID 2282967); settings: HepG2 Attagene CIS TGFb reporter, mRNA transcription; actives raise or lower the signal
How it was run: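 HepG2 cells transiently transfected with cis-promoter-driven multiplexed reporter units; 24 h compound exposure. Reporter mRNA measured by RT-PCR, 6-FAM labeling, HpaI digestion and capillary electrophoresis; bidirectional fit versus DMSO baseline.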

[13] = ATG_VDRE_CIS: Attagene CIS-FACTORIAL HepG2 Assay for human Vitamin D Receptor Element (VDRE) (AID 2282968); settings: HepG2 VDRE cis-reporter transcription, actives raise or lower the signal
How it was run: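 Steps: transfect HepG2 with multiple reporter transcription units; dose chemicals 24 h; isolate RNA; RT-PCR; label with 6-FAM primer extension; HpaI digest; capillary electrophoresis. Curves fitted both directions against DMSO.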

[14] = molecular target: X-box-binding protein 1 (Homo sapiens) (UniProt P17861); assay: ATG_Xbp1_CIS: Attagene CIS-FACTORIAL HepG2 Assay for human X-box Binding Protein 1 (XBP1) (AID 2282972); settings: HepG2 XBP1 cis-element reporter, Attagene multiplex; actives raise or lower the signal
How it was run: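 Changes in reporter transcript abundance, read by RT-PCR and capillary electrophoresis, reflect endogenous transcription factor activity. Transfected HepG2 cells received compound for 24 hours; DMSO defined baseline for bidirectional analysis.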

[15] = ATG_M_19_TRANS: Attagene TRANS-FACTORIAL HepG2 Assay for M19 Transcription Factor (Internal Marker) (AID 2282974; active = hit-call score of the fitted dose curve at least 0.9, where 1 is the maximum); settings: HepG2 Attagene TRANS-FACTORIAL M19 internal marker reporter
How it was run: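 24 h chemical exposure of transiently transfected HepG2 (MRTU library). RNA → oligo(dT) RT → PCR → 6-FAM labelling → HpaI cut → CE fluorescence. Positive-direction fit vs DMSO baseline; background internal-marker readout.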

[16] = molecular target: Nuclear receptor subfamily 1 group I member 3 (Homo sapiens) (UniProt Q14994); assay: ATG_CAR_TRANS: Attagene TRANS-FACTORIAL HepG2 Assay for human Constitutive Androstane Receptor (CAR) (AID 2282969; active = hit-call score of the fitted dose curve at least 0.9, where 1 is the maximum;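 note: activators raise reporter mRNA above DMSO so AC50 marks induction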); settings: HepG2 Attagene TRANS-FACTORIAL CAR reporter
How it was run: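 Steps: transient transfection of HepG2 with multiple GAL4-UAS reporter units; 24 h compound incubation; RNA isolation, RT-PCR, 6-FAM primer extension, HpaI digest; capillary electrophoresis. Gain-of-signal relative to DMSO negative control.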

[17] = ATG_GAL4_TRANS: Attagene TRANS-FACTORIAL HepG2 Assay for GAL4 (Internal Marker) (AID 2282976; active = hit-call score of the fitted dose curve at least 0.9, where 1 is the maximum); settings: HepG2 Attagene TRANS GAL4 internal marker reporter
How it was run: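 Liver HepG2 line bearing multiplexed GAL4-UAS reporter constructs; 24 h chemical treatment. Transcripts were quantified as fluorescent fragments on capillary electrophoresis after RT-PCR and HpaI cut, with activity fitted upward from DMSO.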

Measured: outcome

Sequence of Transcription factor Sp1 (Homo sapiens) (P08047 whole entry, looked up): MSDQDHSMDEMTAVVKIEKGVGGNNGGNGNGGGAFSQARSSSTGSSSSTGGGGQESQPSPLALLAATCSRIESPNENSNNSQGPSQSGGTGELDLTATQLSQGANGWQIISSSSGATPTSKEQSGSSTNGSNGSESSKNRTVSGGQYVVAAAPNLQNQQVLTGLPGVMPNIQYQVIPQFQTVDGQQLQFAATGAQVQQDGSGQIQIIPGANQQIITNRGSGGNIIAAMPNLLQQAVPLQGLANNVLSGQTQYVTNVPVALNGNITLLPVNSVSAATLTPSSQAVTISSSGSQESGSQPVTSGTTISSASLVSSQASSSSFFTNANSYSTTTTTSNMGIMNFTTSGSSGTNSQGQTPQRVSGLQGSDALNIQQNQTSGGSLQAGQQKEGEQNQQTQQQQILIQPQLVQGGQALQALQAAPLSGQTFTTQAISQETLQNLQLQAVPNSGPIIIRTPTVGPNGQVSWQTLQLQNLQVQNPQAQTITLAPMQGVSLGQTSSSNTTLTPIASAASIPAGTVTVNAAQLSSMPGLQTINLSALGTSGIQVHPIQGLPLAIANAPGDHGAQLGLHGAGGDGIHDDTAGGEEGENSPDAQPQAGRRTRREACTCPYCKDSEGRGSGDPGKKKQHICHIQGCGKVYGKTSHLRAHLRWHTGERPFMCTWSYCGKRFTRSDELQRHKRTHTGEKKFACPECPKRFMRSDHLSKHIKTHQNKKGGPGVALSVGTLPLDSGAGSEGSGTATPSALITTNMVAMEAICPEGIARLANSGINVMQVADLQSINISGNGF
Sequence of X-box-binding protein 1 (Homo sapiens) (P17861 whole entry, looked up): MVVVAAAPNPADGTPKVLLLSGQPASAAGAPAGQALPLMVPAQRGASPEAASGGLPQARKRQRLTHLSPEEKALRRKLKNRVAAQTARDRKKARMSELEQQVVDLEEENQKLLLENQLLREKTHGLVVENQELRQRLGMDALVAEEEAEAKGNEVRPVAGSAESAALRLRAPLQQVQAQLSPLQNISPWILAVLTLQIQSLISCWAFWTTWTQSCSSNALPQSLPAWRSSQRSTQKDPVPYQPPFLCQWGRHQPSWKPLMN
Sequence of Signal transducer and activator of transcription 3 (Homo sapiens) (P40763 whole entry, looked up): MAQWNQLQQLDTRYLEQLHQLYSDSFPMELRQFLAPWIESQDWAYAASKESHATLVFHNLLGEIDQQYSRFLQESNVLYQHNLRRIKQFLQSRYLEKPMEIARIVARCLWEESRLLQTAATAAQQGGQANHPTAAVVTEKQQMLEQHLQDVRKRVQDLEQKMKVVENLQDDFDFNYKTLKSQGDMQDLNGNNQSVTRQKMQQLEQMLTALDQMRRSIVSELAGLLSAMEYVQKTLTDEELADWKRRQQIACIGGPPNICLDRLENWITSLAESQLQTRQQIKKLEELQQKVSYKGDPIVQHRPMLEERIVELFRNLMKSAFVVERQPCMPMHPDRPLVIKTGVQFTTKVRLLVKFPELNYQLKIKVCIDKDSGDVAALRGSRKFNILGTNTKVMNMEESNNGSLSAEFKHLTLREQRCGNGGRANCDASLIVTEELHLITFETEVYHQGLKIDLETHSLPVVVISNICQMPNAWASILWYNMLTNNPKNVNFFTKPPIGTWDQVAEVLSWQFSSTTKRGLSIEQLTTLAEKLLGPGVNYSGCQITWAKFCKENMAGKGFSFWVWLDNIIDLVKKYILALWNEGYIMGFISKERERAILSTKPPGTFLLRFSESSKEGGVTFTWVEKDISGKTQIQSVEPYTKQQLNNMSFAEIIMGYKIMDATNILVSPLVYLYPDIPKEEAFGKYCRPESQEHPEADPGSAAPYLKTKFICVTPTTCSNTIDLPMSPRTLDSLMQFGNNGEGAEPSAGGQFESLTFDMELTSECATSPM
Sequence of Paired box protein Pax-6 (Homo sapiens) (P26367 whole entry, looked up): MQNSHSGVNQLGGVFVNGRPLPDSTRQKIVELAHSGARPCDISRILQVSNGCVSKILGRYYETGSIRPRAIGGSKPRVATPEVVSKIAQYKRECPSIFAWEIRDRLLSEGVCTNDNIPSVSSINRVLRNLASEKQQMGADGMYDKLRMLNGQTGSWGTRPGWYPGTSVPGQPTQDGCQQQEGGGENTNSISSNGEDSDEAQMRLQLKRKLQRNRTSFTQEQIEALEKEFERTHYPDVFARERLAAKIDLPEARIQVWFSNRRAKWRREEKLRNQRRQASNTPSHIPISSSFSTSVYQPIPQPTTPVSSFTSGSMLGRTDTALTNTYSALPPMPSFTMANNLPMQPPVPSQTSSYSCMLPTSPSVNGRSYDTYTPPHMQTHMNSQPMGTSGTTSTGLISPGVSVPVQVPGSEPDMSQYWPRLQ
Sequence of Nuclear receptor subfamily 1 group I member 3 (Homo sapiens) (Q14994 whole entry, looked up, the tested form may be a part): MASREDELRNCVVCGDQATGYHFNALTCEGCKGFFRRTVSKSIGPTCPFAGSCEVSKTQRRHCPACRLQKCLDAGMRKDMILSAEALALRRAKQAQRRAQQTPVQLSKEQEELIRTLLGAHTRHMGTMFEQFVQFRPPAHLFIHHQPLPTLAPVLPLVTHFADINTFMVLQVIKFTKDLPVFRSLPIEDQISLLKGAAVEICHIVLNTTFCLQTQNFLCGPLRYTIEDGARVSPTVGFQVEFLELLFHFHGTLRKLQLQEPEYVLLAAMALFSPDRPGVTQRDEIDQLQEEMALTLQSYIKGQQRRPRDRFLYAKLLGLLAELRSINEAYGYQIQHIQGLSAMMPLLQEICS

CC(=O)[C@H]1[C@H](C#N)C[C@H]2[C@@H]3CC=C4C[C@@H](O)CC[C@]4(C)[C@H]3CC[C@@]21C
not listed: [16] | [17]
inactive: all other assays above

C=CC(=O)NC(C)(C)CS(=O)(=O)O
inactive: all assays above

O=CC1CC1
not listed: [16]
inactive: all other assays above

CC(C)=CC1CC(C)CCO1 (configuration not stated)
not listed: [15] | [16] | [17]
inactive: all other assays above

Source: PubChem BioAssay (EPA / NIEHS)
